Structures can show the parent of a compound that is named as a salt.
What was measured:
Conditions in all cases: treatment time: 24 h
[1] = test system: WPMY1-GM130-SQSTM1; test: lowest phenotypically active concentration; higher = less potent
In short: (§1)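 Fifteen gene-edited A549, HepG2 and WPMY1 reporter lines (BFP segmentation plus GFP and RFP/FusionRed markers) were treated at 0.3, 1, 3 or 9 µM for 24 h, four wells each, then imaged live. Live-cell features per well were normalised to DMSO control wells. Deviation required ≥3 of 4 wells beyond the 95th percentile of DMSO Euclidean distances, and reproducibility required median replicate Pearson correlation above the 95th percentile of non-replicates. Phenotypic activity needed both criteria.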

[2] = test system: WPMY1-TP53BP1-CLTA; test: as above
In short: as §1

[3] = test system: A549-ACTB-RAB5A; test: phenotypically active (imaging signature differs from DMSO and reproducible) at any of 0.3-9 uM (binary (1 = active, 0 = inactive)); higher = active
In short: as §1

[4] = test system: A549-CANX-COX4; test: as above
In short: as §1

[5] = test system: A549-GM130-SQSTM1; test: as above
In short: as §1

[6] = test system: A549-TP53BP1-CLTA; test: as above
In short: as §1

[7] = test system: A549-TUBA1B-RELA; test: as above
In short: as §1

[8] = test system: HepG2-ACTB-RAB5A; test: as above
In short: as §1

[9] = test system: HepG2-CANX-COX4; test: as above
In short: as §1

[10] = test system: HepG2-GM130-SQSTM1; test: as above
In short: as §1

[11] = test system: HepG2-TP53BP1-CLTA; test: as above
In short: as §1

[12] = test system: HepG2-TUBA1B-RELA; test: as above
In short: as §1

[13] = test system: WPMY1-ACTB-RAB5A; test: as above
In short: as §1

[14] = test system: WPMY1-CANX-COX4; test: as above
In short: as §1

[15] = test system: WPMY1-GM130-SQSTM1; test: as above
In short: as §1

[16] = test system: WPMY1-TP53BP1-CLTA; test: as above
In short: as §1

[17] = test system: WPMY1-TUBA1B-RELA; test: as above
In short: as §1

[18] = test system: WPMY1-ACTB-RAB5A; test: lowest phenotypically active concentration; higher = less potent
In short: as §1

[19] = test system: WPMY1-CANX-COX4; test: as above
In short: as §1

SMILES	lowest phenotypically active concentration [1] [µM]	lowest phenotypically active concentration [2] [µM]	phenotypically active [3]	phenotypically active [4]	phenotypically active [5]	phenotypically active [6]	phenotypically active [7]	phenotypically active [8]	phenotypically active [9]	phenotypically active [10]	phenotypically active [11]	phenotypically active [12]	phenotypically active [13]	phenotypically active [14]	phenotypically active [15]	phenotypically active [16]	phenotypically active [17]	lowest phenotypically active concentration [18] [µM]	lowest phenotypically active concentration [19] [µM]
COc1ccc2c3c(c(=O)n(C)c2c1OC)C=CC(C)(C)O3 [Veprisine]	9	9	0 (inactive)	0 (inactive)	0 (inactive)	0 (inactive)	0 (inactive)	0 (inactive)	0 (inactive)	0 (inactive)	0 (inactive)	0 (inactive)	0 (inactive)	0 (inactive)	1 (active)	1 (active)	0 (inactive)	–	–
C/C(=C/C(=O)Nc1ccccc1C(=O)O)c1ccc2ccccc2c1	–	–	–	0 (inactive)	–	0 (inactive)	–	0 (inactive)	0 (inactive)	0 (inactive)	0 (inactive)	0 (inactive)	0 (inactive)	0 (inactive)	0 (inactive)	0 (inactive)	0 (inactive)	–	–
CC(C)C(=O)Nc1ncc(-c2cc(C(F)F)nn2-c2c(Cl)cccc2Cl)s1	9	–	1 (active)	0 (inactive)	0 (inactive)	–	0 (inactive)	1 (active)	1 (active)	0 (inactive)	–	0 (inactive)	1 (active)	1 (active)	1 (active)	–	1 (active)	9	3
C[C@H]1O[C@H](O[C@H]2[C@H](O)[C@@H](O)[C@@H](O[C@H]3[C@H](O)[C@@H](O)[C@H](O)O[C@@H]3CO)O[C@@H]2CO)[C@H](O)[C@@H](O)[C@@H]1N[C@H]1C=C(CO)[C@@H](O)[C@H](O)[C@H]1O [Acarbose]	–	–	–	0 (inactive)	–	0 (inactive)	–	0 (inactive)	0 (inactive)	0 (inactive)	0 (inactive)	0 (inactive)	0 (inactive)	0 (inactive)	0 (inactive)	0 (inactive)	0 (inactive)	–	–
Clc1ccc2nsnc2c1NC1=NCCN1 [tizanidine]	–	–	–	0 (inactive)	–	0 (inactive)	–	0 (inactive)	0 (inactive)	0 (inactive)	0 (inactive)	0 (inactive)	0 (inactive)	0 (inactive)	0 (inactive)	0 (inactive)	0 (inactive)	–	–
Cc1ccc(C(=O)c2cc(O)c(O)c([N+](=O)[O-])c2)cc1 [tolcapone]	–	–	–	0 (inactive)	–	0 (inactive)	–	0 (inactive)	0 (inactive)	0 (inactive)	0 (inactive)	0 (inactive)	0 (inactive)	0 (inactive)	0 (inactive)	0 (inactive)	0 (inactive)	–	–
CS(=O)(=O)c1ccc(-c2nnc(/C=C/c3nnc(-c4ccc(C#N)cc4)o3)n2-c2ccccc2Cl)nc1	–	9	0 (inactive)	0 (inactive)	0 (inactive)	0 (inactive)	0 (inactive)	0 (inactive)	0 (inactive)	0 (inactive)	0 (inactive)	0 (inactive)	0 (inactive)	0 (inactive)	0 (inactive)	1 (active)	0 (inactive)	–	–
C[C@@H](c1ncncc1F)[C@](O)(Cn1cncn1)c1ccc(F)cc1F [voriconazole]	–	–	–	0 (inactive)	–	0 (inactive)	–	0 (inactive)	0 (inactive)	0 (inactive)	0 (inactive)	0 (inactive)	0 (inactive)	0 (inactive)	0 (inactive)	0 (inactive)	0 (inactive)	–	–
Fc1ccc(Cl)cc1-c1nc(Nc2ccncc2)c2nccnc2n1	–	9	0 (inactive)	0 (inactive)	0 (inactive)	0 (inactive)	0 (inactive)	0 (inactive)	0 (inactive)	0 (inactive)	0 (inactive)	0 (inactive)	0 (inactive)	0 (inactive)	0 (inactive)	1 (active)	0 (inactive)	–	–
C=C[C@H]1C[N@@]2CC[C@H]1C[C@@H]2[C@@H](O)c1ccnc2ccc(OC)cc12 [quinidine]	–	–	0 (inactive)	0 (inactive)	0 (inactive)	–	0 (inactive)	0 (inactive)	0 (inactive)	0 (inactive)	–	0 (inactive)	0 (inactive)	0 (inactive)	0 (inactive)	–	0 (inactive)	–	–
CC1(C)NC(=O)N(c2ccc([N+](=O)[O-])c(C(F)(F)F)c2)C1=O [nilutamide]	–	–	–	0 (inactive)	–	0 (inactive)	–	0 (inactive)	0 (inactive)	0 (inactive)	0 (inactive)	0 (inactive)	0 (inactive)	0 (inactive)	0 (inactive)	0 (inactive)	0 (inactive)	–	–
COC(=O)[C@@H]1[C@H]2C[C@H]3c4[nH]c5ccccc5c4CCN3C[C@@H]2CC[C@@H]1O [Yohimbine hydrochloride]	9	–	0 (inactive)	0 (inactive)	0 (inactive)	0 (inactive)	0 (inactive)	0 (inactive)	0 (inactive)	0 (inactive)	0 (inactive)	0 (inactive)	0 (inactive)	0 (inactive)	1 (active)	0 (inactive)	0 (inactive)	–	–
Nc1ccn([C@@H]2O[C@H](CO)[C@@H](O)[C@H]2O)c(=O)n1 [Cytidine]	–	–	–	0 (inactive)	–	0 (inactive)	–	0 (inactive)	0 (inactive)	0 (inactive)	0 (inactive)	0 (inactive)	0 (inactive)	0 (inactive)	0 (inactive)	0 (inactive)	0 (inactive)	–	–
C#C[C@]1(OC(C)=O)CC[C@H]2[C@@H]3CCC4=C[C@@H](OC(C)=O)CC[C@@H]4[C@H]3CC[C@@]21C [ethynodiol diacetate]	–	–	–	0 (inactive)	–	0 (inactive)	–	0 (inactive)	0 (inactive)	0 (inactive)	0 (inactive)	0 (inactive)	0 (inactive)	0 (inactive)	0 (inactive)	0 (inactive)	0 (inactive)	–	–

— the supplement of paper PMC7411054
